We go through 15 compounds from PubChem BioAssay (EPA / NIEHS).

The target of assay [1] is human RAR-related Orphan Receptor beta (RORb), RORB (gene 6096) (UniProt Q92753). Nature of the assay: ATG_RORb_TRANS: Attagene TRANS-FACTORIAL HepG2 Assay for human RAR-related Orphan Receptor beta (RORb) (AID 2283010; active = hit-call score of the fitted dose curve at least 0.9, where 1 is the maximum). In outline:
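In this TRANS-format test, human HepG2 cells express chimeric NR-Gal4 fusion proteins driving GAL4-UAS reporters. After 24 h dosing, reporter transcripts are measured by fluorescent RT-PCR/capillary electrophoresis, with DMSO as negative control.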

Assay [2] addresses human Retinoid X Receptor beta (RXRb), RXRB (gene 6257) (UniProt P28702). Nature of the assay: ATG_RXRb_TRANS: Attagene TRANS-FACTORIAL HepG2 Assay for human Retinoid X Receptor beta (RXRb) (AID 2283013; active = hit-call score of the fitted dose curve at least 0.9, where 1 is the maximum). In outline: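 Multiplexed TRANS reporter assay in HepG2; 24 h dosing; reporter mRNA by RT-PCR/CE fluorescence; gain-of-signal relative to DMSO.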
The target in assay [3] is Retinoic acid receptor RXR-alpha (Homo sapiens) (UniProt P19793). The assay is described as follows: ATG_RXRa_TRANS: Attagene TRANS-FACTORIAL HepG2 Assay for human Retinoid X Receptor alpha (RXRa) (AID 2283012; active = hit-call score of the fitted dose curve at least 0.9, where 1 is the maximum). In outline: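 Cells (HepG2) carried transiently transfected GAL4-responsive reporter units. Following a 24 h chemical incubation, reporter mRNA induction was read via RT-PCR fragment analysis; DMSO served as negative control and baseline.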

The target in assay [4] is human Thyroid Receptor alpha (THRa1), THRA (gene 7067) (UniProt P10827). The assay is described as follows: ATG_THRa1_TRANS: Attagene TRANS-FACTORIAL HepG2 Assay for human Thyroid Receptor alpha (THRa1) (AID 2283014; active = hit-call score of the fitted dose curve at least 0.9, where 1 is the maximum). In short, it runs like this:
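HepG2 cells transiently transfected with chimeric NR-Gal4 and GAL4-UAS reporter units, dosed 24 h. Reporter mRNA quantified by RT-PCR, fluorescent labeling, HpaI digestion and capillary electrophoresis; gain-of-signal fit versus DMSO.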

Assay [5] addresses human Vitamin D Receptor (VDR), VDR (gene 7421) (UniProt P11473). The assay is described as follows: ATG_VDR_TRANS: Attagene TRANS-FACTORIAL HepG2 Assay for human Vitamin D Receptor (VDR) (AID 2283022; active = hit-call score of the fitted dose curve at least 0.9, where 1 is the maximum). In outline:
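HepG2 cells were transiently transfected with GAL4-UAS reporter units and a chimeric VDR-Gal4 construct, then dosed for 24 hours. Reporter mRNA was quantified by RT-PCR, fluorescent labeling, HpaI digestion and capillary electrophoresis; gain of signal analysed vs DMSO.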

Read-out in assay [6]: Interleukin-1 alpha (IL1a), IL1A (gene 3552)
The assay is described as follows: BSK_BE3C_IL1a: BioMAP Diversity Plus: BE3C Assay for Interleukin-1 alpha (IL1a) Biomarker Activity (AID 2283016). The conditions noted are these: primary human bronchial epithelial cells; actives raise or lower the signal. In short, it runs like this:
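Cultures of primary human bronchial epithelial cells receive test chemical. After 24 h, IL-1a is quantified by ELISA, while parallel wells are fixed in TCA and SRB-stained for total protein. Changes in either direction are fitted relative to DMSO.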

Read-out in assay [7]: Monocyte Chemoattractant Protein-1 (MCP1), CCL2 (gene 6347)
The assay is described as follows: BSK_3C_MCP1: BioMAP Diversity Plus: 3C Assay for Monocyte Chemoattractant Protein-1 (MCP1) Biomarker Activity (AID 2283017). The conditions noted are these: primary human endothelial cells (HUVEC); actives raise or lower the signal. In short, it runs like this: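 Human umbilical vein endothelial cells (3C system) exposed to chemicals for 24 h; MCP-1 quantified by ELISA against the DMSO baseline with bidirectional fitting, and parallel SRB staining used to assess cytotoxicity.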

Read-out in assay [8]: Monocyte Chemoattractant Protein-1 (MCP1), CCL2 (gene 6347)
Nature of the assay: BSK_4H_MCP1: BioMAP Diversity Plus: 4H Assay for Monocyte Chemoattractant Protein-1 (MCP1) Biomarker Activity (AID 2283018). The conditions noted are these: primary human endothelial cells (HUVEC); actives raise or lower the signal. In short, it runs like this: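 Readout: MCP-1 ELISA on compound-treated HUVEC, sampled 24 h post-dosing. Baseline and negative control DMSO; bidirectional fit. Overt toxicity checked alongside by sulforhodamine B protein staining at time of biomarker measurement.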

Read-out in assay [9]: Human Leukocyte Antigen - DR isotype (HLADR), HLA-DRA (gene 3122)
Nature of the assay: BSK_3C_HLADR: BioMAP Diversity Plus: 3C Assay for Human Leukocyte Antigen - DR isotype (HLADR) Biomarker Activity (AID 2283019). The conditions noted are these: primary human endothelial cells (HUVEC); actives raise or lower the signal. In short, it runs like this: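 HUVEC monoculture, HLA-DR measured by ELISA 24 h after chemical dosing. Fitted bidirectionally against DMSO baseline; parallel SRB staining assessed cytotoxicity, with 3C proliferation read by SRB at 48 h.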

Read-out in assay [10]: Monokine induced gamma interferon (MIG), CXCL9 (gene 4283)
Nature of the assay: BSK_3C_MIG: BioMAP Diversity Plus: 3C Assay for Monokine induced gamma interferon (MIG) Biomarker Activity (AID 2283021). The conditions noted are these: primary human endothelial cells (HUVEC); actives raise or lower the signal. In short, it runs like this: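 After 24 h of treatment, human umbilical vein endothelial cultures (3C system) had their MIG biomarker level determined by ELISA, with DMSO serving as negative control.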

Assay [11] in a line: BSK_3C_SRB: Viability Assessment in the BioMAP Diversity Plus: 3C Assay (AID 2283023).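 Also: fitted both ways against DMSO so a hit may be signal rise or drop.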 The conditions noted are these: primary human endothelial cells (HUVEC). In short, it runs like this:
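Human umbilical vein endothelial cells in the 3C system, treated 24 h. Total protein measured by 0.1% sulforhodamine B staining after 10% TCA fixation, read at 560 nm; bidirectional fit versus DMSO.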

Assay [12] in a line: BSK_3C_Vis: BioMAP Diversity Plus: 3C Assay for Morphology Visualization (AID 2283025).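 Also: fitted both ways so gain or loss versus DMSO counts.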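 As to AC50: light microscopy image of cell morphology used as background control.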 The conditions noted are these: primary human endothelial cells (HUVEC). In short, it runs like this:
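Endothelial cells from human umbilical vein were treated with test chemicals for 24 h and inspected by light microscopy for changes in cell conformation.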

Read-out in assay [13]: Pselectin, SELP (gene 6403)
Nature of the assay: BSK_4H_Pselectin: BioMAP Diversity Plus: 4H Assay for Pselectin Biomarker Activity (AID 2283026). The conditions noted are these: primary human endothelial cells (HUVEC); actives raise or lower the signal. In outline: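 Human vascular endothelium from umbilical vein; P-selectin measured by ELISA at 24 h post-dose, with cytotoxicity checked by sulforhodamine B total-protein staining in parallel cultures (0.1% SRB after 10% TCA fixation, read at 560 nm).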

Assay [14] can be described thus: BSK_4H_SRB: Viability Assessment in the BioMAP Diversity Plus: 4H Assay (AID 2283027).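 Also: cells exposed to compound for 24 h before staining.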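 As to AC50: curves fitted both ways versus DMSO so AC50 may be loss or gain.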 The conditions noted are these: primary human endothelial cells (HUVEC). In outline: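 Absorbance at 560 nm of SRB-stained total protein served as the viability read-out in confluent primary human umbilical vein endothelium 24 h after chemical treatment. Curves were fitted bidirectionally against DMSO as negative control.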

Assay [15] can be described thus: BSK_BE3C_SRB: Viability Assessment in the BioMAP Diversity Plus: BE3C Assay (AID 2283028). The conditions noted are these: primary human bronchial epithelial cells. In short, it runs like this:
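Human bronchial epithelial primary cells in confluent culture, 24 h after chemical dosing; total protein by 0.1% SRB staining after 10% TCA fixation, read at 560 nm. Bidirectional fitting versus DMSO baseline.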

Read-out in assay [16]: Thrombomodulin, THBD (gene 7056)
The assay is described as follows: BSK_3C_Thrombomodulin: BioMAP Diversity Plus: 3C Assay for Thrombomodulin Biomarker Activity (AID 2283029). The conditions noted are these: primary human endothelial cells (HUVEC); actives raise or lower the signal. In outline: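 Thrombomodulin ELISA, human primary HUVEC, 24 h post-dose; data fitted in both directions relative to DMSO.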

Read-out in assay [17]: Interleukin-8 (IL8), CXCL8 (gene 3576)
Nature of the assay: BSK_3C_IL8: BioMAP Diversity Plus: 3C Assay for Interleukin-8 (IL8) Biomarker Activity (AID 2283020). The conditions noted are these: primary human endothelial cells (HUVEC); actives raise or lower the signal. In outline: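 Human vascular endothelial cells (umbilical vein) in the 3C system; IL-8 level detected by ELISA at 24 h post-dose, with DMSO as baseline.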

Read-out in assay [18]: Matrix Metallopeptidase 1 (MMP1), MMP1 (gene 4312)
Nature of the assay: BSK_BE3C_MMP1: BioMAP Diversity Plus: BE3C Assay for Matrix Metallopeptidase 1 (MMP1) Biomarker Activity (AID 2283024). The conditions noted are these: primary human bronchial epithelial cells; actives raise or lower the signal. In short, it runs like this:
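Dose cells, wait 24 h, run MMP1 ELISA; cells are human bronchial epithelial primaries. Both increases and decreases relative to DMSO counted.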

The target of assay [19] is human RAR-related Orphan Receptor gamma (RORg), RORC (gene 6097) (UniProt P51449). The assay is described as follows: ATG_RORg_TRANS: Attagene TRANS-FACTORIAL HepG2 Assay for human RAR-related Orphan Receptor gamma (RORg) (AID 2283011; active = hit-call score of the fitted dose curve at least 0.9, where 1 is the maximum). In outline: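 HepG2 cells transiently transfected with GAL4-UAS reporter units and chimeric RORg-Gal4 construct; after 24 h chemical exposure, reporter mRNA measured by RT-PCR with fluorescent capillary electrophoresis, gain of signal fitted against DMSO.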

Read-out in assay [20]: E-selectin (Homo sapiens) (UniProt P16581)
Nature of the assay: BSK_3C_Eselectin: BioMAP Diversity Plus: 3C Assay for Eselectin Biomarker Activity (AID 2283015).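 Also: cell surface E-selectin protein quantified by ELISA 24 h after dosing.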 The conditions noted are these: primary human endothelial cells (HUVEC); actives raise or lower the signal. In outline:
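Primary human umbilical vein endothelial cells (3C system), read 24 h after compound addition; E-selectin measured by ELISA. Bidirectional curve fitting against DMSO baseline; cytotoxicity by parallel SRB total-protein staining.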

Records with an inconclusive call do not appear. Activity calls are given as the source filed them. The calls were made as follows, unless noted: active = hit-call score of the fitted dose curve at least 0.9, where 1 is the maximum; inactive = score below 0.9. Peptide text beside a SMILES is read from it.

Sequence of human RAR-related Orphan Receptor beta (RORb), RORB (gene 6096) (Q92753 whole entry, looked up, the tested form may be a part): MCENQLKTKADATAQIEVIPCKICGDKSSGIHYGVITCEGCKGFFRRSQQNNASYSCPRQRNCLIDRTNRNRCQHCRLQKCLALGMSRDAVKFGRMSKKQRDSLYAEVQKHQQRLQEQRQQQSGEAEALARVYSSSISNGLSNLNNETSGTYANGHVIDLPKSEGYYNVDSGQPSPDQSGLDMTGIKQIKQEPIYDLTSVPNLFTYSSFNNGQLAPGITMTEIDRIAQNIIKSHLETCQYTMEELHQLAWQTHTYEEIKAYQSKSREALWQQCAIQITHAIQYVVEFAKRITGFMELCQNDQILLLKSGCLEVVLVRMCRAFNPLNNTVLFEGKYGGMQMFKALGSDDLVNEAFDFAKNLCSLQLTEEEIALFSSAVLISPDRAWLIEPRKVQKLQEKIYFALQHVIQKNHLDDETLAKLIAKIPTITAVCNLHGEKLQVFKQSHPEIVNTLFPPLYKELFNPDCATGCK
Sequence of human Retinoid X Receptor beta (RXRb), RXRB (gene 6257) (P28702 whole entry, looked up, the tested form may be a part): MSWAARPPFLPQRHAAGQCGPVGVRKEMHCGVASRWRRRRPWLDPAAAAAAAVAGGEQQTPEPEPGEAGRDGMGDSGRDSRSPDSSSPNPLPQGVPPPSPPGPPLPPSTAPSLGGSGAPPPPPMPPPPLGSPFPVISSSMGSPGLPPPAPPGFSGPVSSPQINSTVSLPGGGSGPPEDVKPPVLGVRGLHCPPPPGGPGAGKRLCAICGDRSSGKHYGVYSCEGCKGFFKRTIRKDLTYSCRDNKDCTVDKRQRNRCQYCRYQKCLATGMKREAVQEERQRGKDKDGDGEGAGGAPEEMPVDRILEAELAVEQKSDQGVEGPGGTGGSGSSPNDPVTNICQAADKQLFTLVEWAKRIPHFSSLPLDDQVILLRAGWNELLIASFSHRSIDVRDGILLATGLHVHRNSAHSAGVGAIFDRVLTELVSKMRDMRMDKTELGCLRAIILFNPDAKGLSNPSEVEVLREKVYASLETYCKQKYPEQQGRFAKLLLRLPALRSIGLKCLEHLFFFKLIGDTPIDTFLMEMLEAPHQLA
Sequence of human Vitamin D Receptor (VDR), VDR (gene 7421) (P11473 whole entry, looked up, the tested form may be a part): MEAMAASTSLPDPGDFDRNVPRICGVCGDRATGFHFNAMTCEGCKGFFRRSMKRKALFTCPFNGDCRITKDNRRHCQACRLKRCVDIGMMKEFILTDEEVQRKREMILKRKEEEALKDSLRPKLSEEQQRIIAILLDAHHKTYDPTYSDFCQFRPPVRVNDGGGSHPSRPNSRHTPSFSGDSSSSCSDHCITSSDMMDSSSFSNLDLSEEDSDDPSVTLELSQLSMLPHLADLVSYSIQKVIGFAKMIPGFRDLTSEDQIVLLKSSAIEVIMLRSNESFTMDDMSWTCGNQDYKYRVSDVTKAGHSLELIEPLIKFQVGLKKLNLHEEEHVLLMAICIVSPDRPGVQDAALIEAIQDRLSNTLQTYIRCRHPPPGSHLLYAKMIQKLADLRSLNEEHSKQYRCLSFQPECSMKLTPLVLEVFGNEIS
Sequence of Retinoic acid receptor RXR-alpha (Homo sapiens) (P19793 whole entry, looked up, the tested form may be a part): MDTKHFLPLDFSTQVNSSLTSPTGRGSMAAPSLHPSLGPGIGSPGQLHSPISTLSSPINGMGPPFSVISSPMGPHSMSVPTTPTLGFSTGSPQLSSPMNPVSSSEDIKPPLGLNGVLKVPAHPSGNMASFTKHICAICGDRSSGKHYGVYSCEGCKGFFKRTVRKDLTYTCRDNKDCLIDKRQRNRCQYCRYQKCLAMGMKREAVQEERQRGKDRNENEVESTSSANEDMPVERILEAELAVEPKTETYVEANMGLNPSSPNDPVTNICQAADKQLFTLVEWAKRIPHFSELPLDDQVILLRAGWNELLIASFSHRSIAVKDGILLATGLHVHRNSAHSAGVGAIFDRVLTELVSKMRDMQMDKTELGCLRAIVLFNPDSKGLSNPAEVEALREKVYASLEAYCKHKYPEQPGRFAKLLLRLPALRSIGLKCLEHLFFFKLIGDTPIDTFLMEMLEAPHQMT
Sequence of human Thyroid Receptor alpha (THRa1), THRA (gene 7067) (P10827 whole entry, looked up, the tested form may be a part): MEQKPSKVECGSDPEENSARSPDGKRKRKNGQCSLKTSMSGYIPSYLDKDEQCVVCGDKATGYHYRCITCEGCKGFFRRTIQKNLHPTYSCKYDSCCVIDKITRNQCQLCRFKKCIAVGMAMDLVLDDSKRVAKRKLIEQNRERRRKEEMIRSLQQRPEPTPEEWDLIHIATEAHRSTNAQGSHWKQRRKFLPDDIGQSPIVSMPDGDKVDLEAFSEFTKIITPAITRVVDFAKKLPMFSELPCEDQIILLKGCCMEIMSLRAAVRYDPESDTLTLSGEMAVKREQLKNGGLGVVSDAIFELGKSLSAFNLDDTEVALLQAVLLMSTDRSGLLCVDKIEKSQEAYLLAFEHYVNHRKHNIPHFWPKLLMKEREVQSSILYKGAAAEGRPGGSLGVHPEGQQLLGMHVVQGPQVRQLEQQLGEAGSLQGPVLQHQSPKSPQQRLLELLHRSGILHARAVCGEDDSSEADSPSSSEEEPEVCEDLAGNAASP
Sequence of E-selectin (Homo sapiens) (P16581 whole entry, looked up): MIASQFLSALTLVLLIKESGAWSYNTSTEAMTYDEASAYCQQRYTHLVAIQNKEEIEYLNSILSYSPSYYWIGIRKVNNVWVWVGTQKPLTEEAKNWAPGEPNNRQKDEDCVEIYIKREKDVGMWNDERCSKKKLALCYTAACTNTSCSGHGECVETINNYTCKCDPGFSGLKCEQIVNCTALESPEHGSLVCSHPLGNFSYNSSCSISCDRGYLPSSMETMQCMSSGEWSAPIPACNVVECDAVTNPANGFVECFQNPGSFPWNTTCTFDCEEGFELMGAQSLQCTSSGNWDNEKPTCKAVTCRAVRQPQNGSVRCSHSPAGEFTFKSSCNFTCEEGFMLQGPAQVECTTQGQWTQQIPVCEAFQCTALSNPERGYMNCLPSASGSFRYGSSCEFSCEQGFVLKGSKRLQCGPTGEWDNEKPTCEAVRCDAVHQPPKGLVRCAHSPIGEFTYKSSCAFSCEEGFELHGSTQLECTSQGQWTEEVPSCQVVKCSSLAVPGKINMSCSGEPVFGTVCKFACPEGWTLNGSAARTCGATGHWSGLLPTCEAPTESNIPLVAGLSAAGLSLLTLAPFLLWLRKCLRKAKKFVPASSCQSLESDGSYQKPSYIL
Sequence of human RAR-related Orphan Receptor gamma (RORg), RORC (gene 6097) (P51449 whole entry, looked up, the tested form may be a part): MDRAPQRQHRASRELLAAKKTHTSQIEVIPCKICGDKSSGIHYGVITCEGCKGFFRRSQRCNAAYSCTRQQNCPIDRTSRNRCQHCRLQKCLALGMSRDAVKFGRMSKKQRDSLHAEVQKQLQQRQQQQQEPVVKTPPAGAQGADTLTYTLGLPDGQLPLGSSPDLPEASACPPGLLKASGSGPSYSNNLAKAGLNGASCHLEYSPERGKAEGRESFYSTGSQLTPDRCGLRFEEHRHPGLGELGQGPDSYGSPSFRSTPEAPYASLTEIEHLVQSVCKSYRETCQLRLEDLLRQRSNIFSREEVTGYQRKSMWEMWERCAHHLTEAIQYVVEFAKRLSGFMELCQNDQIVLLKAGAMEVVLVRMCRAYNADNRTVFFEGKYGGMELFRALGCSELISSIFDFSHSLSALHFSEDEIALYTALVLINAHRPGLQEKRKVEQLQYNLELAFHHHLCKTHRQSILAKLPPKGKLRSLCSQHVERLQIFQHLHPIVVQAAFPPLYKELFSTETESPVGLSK

On to `CC(=O)CC(=O)Nc1ccccc1C`, for which the outcome in assay [1] and in [2] was inactive.

`C=C(C)C(=O)OCC(O)COc1ccc(C(C)(C)c2ccc(OCC(O)COC(=O)C(=C)C)cc2)cc1` (stereo not given): the compound was called inactive in assay [1], in assay [3] and in [5]. The half-maximal activity concentration (AC50) (usually the concentration at which the activity in the assay is half-maximal) in [4] was 23.8 µM (active).

On to `NNS(=O)(=O)c1ccc(Oc2ccc(S(=O)(=O)NN)cc2)cc1`, for which the outcome in assay [1] and in [5] was inactive.

As for `C=C(C)[C@@H]1CC=C(C)CC1`, the outcome in assay [1] and in assay [2] was inactive.

With `COC(=O)[C@H](Cc1ccccc1)NC(=O)[C@@H](N)CC(=O)O` (H-Asp-Phe-OMe), the compound was called inactive in assay [1] and in assay [4].

Turning to `O=C(Cl)c1ccc(C(=O)Cl)cc1`, the compound was called inactive in assay [1], in assay [4] and in assay [5].

On to `c1ccc2cnccc2c1`, for which the compound was called inactive in assay [1], in assay [3], in [4] and in assay [5].

In the case of `CC/C=C\CCOC(=O)c1ccccc1O`, the call in assay [1], in assay [2], in assay [4], in [6], in assay [10] and in assay [5] was inactive. Moreover, the outcome in assay [15] and in assay [16] was inactive. The AC50 in assay [7] is 29.7 µM (active); in assay [8] it was 10.9 µM (active); in [9], 33.1 µM (active); in assay [11] it was 29.9 µM (active); in assay [12], 37.1 µM (active); in assay [13], 12.4 µM (active). Moreover, the AC50 in [14] was 14.2 µM (active).

With `CCCCCCCC(=O)OCC(COC(=O)CCCCCCC)OC(=O)CCCCCCC`, the call in assay [1] and in assay [4] was inactive.

Regarding `CN(C)c1ccc2nc3ccc(=[N+](C)C)cc-3sc2c1`, the compound was called inactive in assay [1], in assay [3] and in [4].

For the compound `CCN1CN(CC)CN(CC)C1`, the compound was classed as inactive in [1], in [3], in [6], in assay [7], in assay [17] and in assay [10]. The result in assay [11], in assay [12], in [13], in [14], in assay [15] and in [16] was inactive. Also, the values for the AC50 in assay [9] and in [18] were 20 µM (active) and 0.112 µM (active), respectively.

As for `Cc1c(C(=O)c2c[nH]n(C)c2=O)ccc(S(C)(=O)=O)c1C1=NOCC1`, the call in [1] and in assay [5] was inactive.

With `O=C(O)C(F)(F)C(F)(F)C(F)(F)C(F)(F)C(=O)O`, the compound was classed as inactive in assay [1], in assay [3], in assay [6], in assay [7], in [9] and in [10]. Besides, the outcome in assay [5], in assay [11], in [18], in assay [13], in assay [14] and in assay [15] was inactive. Also, the outcome in assay [16] was inactive.

As to `N#Cc1ccc(C2CCCc3cncn32)cc1` (stereo not given), the compound was classed as inactive in [19] and in assay [3].

`CCc1cccc(C)c1N(C(=O)CS(=O)(=O)O)C(C)COC` (stereo not given): the result in [1], in [2], in [4], in [20], in assay [6] and in assay [7] was inactive. For the same compound, the result in [9], in assay [10], in assay [5], in assay [11], in assay [12] and in assay [13] was inactive. In addition, the result in assay [14], in [15] and in [16] was inactive.
